Compounds with a hit are over-represented: about 9% of the library has one in this group of screens.
ALDH1A1 block: inhibitors of human aldehyde dehydrogenase 1A1. P00352. Purified ALDH1A1, NADH fluorescence, propionaldehyde substrate. Potency, µM (top dose mostly 75.3 µM), without a hit: at the highest dose activity, negative = inhibition, actives largely listed as inhibitors. hit rate 7.3% among 220,000. AID 1030; active = well fitted inhibition curve with a large enough effect, not every such curve was filed as active; inconclusive = small, poorly fitted or top-dose-only effect, or another doubt; inactive = no such curve, though single readings can be large or run the other way;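 note: plate controls were no enzyme wells and a reference inhibitor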
HPGD block: inhibitors of human 15-hydroxyprostaglandin dehydrogenase (HPGD); Potency, µM, for inactives: at the highest dose activity change, negative = inhibition, actives largely listed as inhibitors; hit rate 4.3% among 150,000; P15428; purified HPGD, NADH fluorescence kinetic, PGE2 substrate; active = well fitted inhibition curve with a large enough effect, not every such curve was filed as active; inconclusive = small, poorly fitted or top-dose-only effect, or another doubt; inactive = no such curve, though single readings can be large or run the other way; note: % is set by controls: 0 for no effect and ±100 for the full control effect
Target sequence (P15428 whole entry, looked up): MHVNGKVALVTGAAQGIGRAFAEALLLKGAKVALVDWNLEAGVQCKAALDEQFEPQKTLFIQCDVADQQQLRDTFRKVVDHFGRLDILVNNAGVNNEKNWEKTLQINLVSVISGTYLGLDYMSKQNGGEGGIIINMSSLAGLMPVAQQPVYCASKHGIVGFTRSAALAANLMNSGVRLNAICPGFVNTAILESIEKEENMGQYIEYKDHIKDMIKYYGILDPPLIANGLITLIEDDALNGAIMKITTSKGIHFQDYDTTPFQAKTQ
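20 nM HPGD preincubated 15 min at room temperature with compound in 50 mM Tris-HCl pH 8, 0.01% Tween 20. Started with 1 mM NAD+ and 30 uM prostaglandin E2; NADH fluorescence (360/450 nm) read 5 times over 30-s intervals, last minus first.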
HttQ103 aggreg: mutant huntingtin aggregation inhibition; PC12 HttQ103-GFP aggregates, Acumen cytometry, 40 h; Potency, µM (titrated, usually from 46.1 µM), for the others: at the highest dose activity change, negative = inhibition, most hits filed as inhibitors; hit rate 1.1% among 220,000; note: % is set by controls: 0 for no effect and ±100 for the full control effect; nearly all actives have a fitted effect of over 60% in size
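Steps: seed 1500 PC12 HTTQ103-GFP cells/well; add tebufenozide, 100 nM final; add compound titration; add ATPLite reagent; quantify GFP aggregates by laser scanning cytometry.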
LMNA splice mod: LMNA splicing modulation | hit rate 0.01% among 200,000 | HeLa LMNA splicing GFP/RFP minigene ratio, 48 h | Potency, µM (doses to about 46.1 µM), for the others: at the highest dose ratio change, negative = inhibition, hits mostly inhibitors; active = well fitted inhibition curve with a large enough effect in the signal ratio, with a control signal flat, not every such curve was filed as active; inconclusive = small, poorly fitted or top-dose-only effect, or effect the other way, or a change in a side signal; the % refers to the signal ratio; note: % is set by controls: 0 for no effect and ±100 for the full control effect
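S3 HeLa stable clones carrying a lamin A-EGFP splicing minigene plus DsRed2 were seeded at 600 cells/well in Opti-MEM with 2% FBS, pin-dosed and incubated 48 h at 37°C. Acumen cytometry (488 nm) gave the GFP/RFP total-intensity ratio.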
Luc counter: blocks Kinase-Glo luciferase, a counter-screen artifact; Kinase-Glo luciferase, ATP luminescence, 8 min; Potency, µM (titrated, usually from 38.3 µM), for inactives: at the highest dose activity change, negative = inhibition, usual class: inhibitors; hit rate 0.28% among 200,000; AID 1379; note: % is set by controls: 0 for no effect and ±100 for the full control effect; nearly all actives have a fitted effect of over 60% in size
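Compounds were added to a substrate mix at pH 7.2 (50 mM imidazole, 10 uM ATP, within the enzyme's linear range), followed by Kinase-Glo detection reagent; luminescence was measured after 8 minutes at ambient temperature.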
HTT ATP protect: protects HTT-Q103 PC12 cells, measured by ATP; Potency, µM (doses to about 56.4 µM), inactives show cytoprotection (ATP increase), actives largely listed as activators; PC12 HTT-Q103 induced, cytoprotection, ATP luminescence, 40 h; hit rate 0.14% among 230,000; AID 1471; note: % of control where 0% means no effect; nearly all actives have a fitted effect of over 45% in size
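ATP quantification (ATPlite) reports survival of PC12 cells in which tebufenozide, 100 nM final, switches on Htt exon 1 with 103 glutamines linked to GFP; compounds are titrated.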
Active calls of the source: *; ? = inconclusive; . = not tested or not shown; [ ] = dose if it differs, or a comment. Unless noted, calls come from the whole dose curve; as a rule, active = well fitted curve in the direction sought with a large enough effect; inconclusive = small, poorly fitted or top-dose-only effect, or another doubt; inactive = no such curve, though single readings can be large; an effect the other way counts as inactive or inconclusive. Potency is the fitted concentration of half-maximal effect.

SMILES	ALDH1A1 block	HPGD block	HttQ103 aggreg	LMNA splice mod	Luc counter	HTT ATP protect
O=C(COc1ccc(Cl)cc1)N1CCN(c2ccc([N+](=O)[O-])c(N3CCOCC3)c2)CC1	?	-10%	-2%	?	1%	-7%[10 µM]
Cc1nc2nc(-c3ccc(Cl)cc3)nn2c(C)c1Cl	5%	-9%	18%	9%	-12%	4%
CN(C(=O)c1ccccc1C(=O)OCC(=O)NCc1cccs1)C1CCCCC1	-12%	.	-2%	22%[46 µM]	-4%	-10%
O=C(c1cccc(F)c1)N1CCC[C@@]2(CCN(c3ncccn3)C2)C1	?	-18%	.	.	-2%	?
CC(C)(C)C1=Nn2c(nnc2C2CCCCC2)SC1	?	-22%	24%	-14%	0%	12%[10 µM]
COc1ccc(N2CCN(C(=O)CSc3ccc([N+](=O)[O-])cc3)CC2)cc1	?	.	-20%	17%[46 µM]	3%	-10%[10 µM]
O=C1NN(c2ccccc2)C(=O)/C1=C\c1cccc(OC(=O)c2cccs2)c1	7.9µM*	2.5µM*	25%	5%	17%	-8%
O=C1OCCC1Sc1nnc(-c2ccccc2)o1 (configuration not stated)	7%	-7%	1%	12%	-5%	-13%
Cc1ccc(NC(=O)CN2CCN(c3ccccc3F)CC2)cc1F	.	.	.	4%[46 µM]	.	.
Cc1ccc(Cl)cc1N1CCN(S(=O)(=O)c2c(C)[nH]c(=O)[nH]c2=O)CC1	6%	-5%	-3%	20%	-5%	-19%
CCNC(=S)N(Cc1cccs1)Cc1cc2cc(OCC)ccc2[nH]c1=O	?	-16%	25%	-9%	1%	20%[10 µM]
CCCn1c(NC(=O)C2COc3ccccc3O2)nc2ccccc21 (configuration not stated)	12%	-5%	?	0%	0%	-24%
Cc1cc(C)c(OCC(=O)Nc2ccccn2)c([N+](=O)[O-])c1	0%	-6%	-4%	8%	3%	.
Cc1cccc(OCC(=O)N(Cc2ccc(N(C)C)cc2)C2CCS(=O)(=O)C2)c1 (configuration not stated)	.	.	-11%[9.22 µM]	.	.	-2%[10 µM]
Fc1ccc(-c2n[nH]c(=S)n2/N=C/c2c[nH]c3ccccc23)cc1	?	2.8µM*	2%	-22%	1%	-1%[10 µM]
Cc1ccc(S(=O)(=O)/N=C(/NC(=S)Nc2cccc(C)c2)c2ccccc2)cc1	13µM*	20µM*	-5%	-3%	-6%	1%
CCOC(=O)c1cnc(-n2nc(C)cc2C)nc1NC1CCCCC1	25µM*	.	-4%	?	.	4%
Cc1cc(C)n(CC(=O)Nc2ccccc2)n1	2%	-14%	1%	4%	-1%	-2%
S=c1[nH]nc(-c2ccco2)n1/N=C/c1ccccc1Cl	10µM*	.	-11%	-8%	.	-14%[10 µM]
COc1cc(C(Nc2ccc(S(=O)(=O)NCC3CCCO3)cc2)C(=O)NC(C)(C)C)cc(OC)c1OC (configuration not stated)	.	.	0%[9.22 µM]	.	.	19%[10 µM]
CCc1ccc(NC(=O)C(=O)NCC2CCCO2)cc1 (configuration not stated)	3%	.	1%	22%[46 µM]	-3%	-14%[10 µM]
c1ccc(Cn2ccnc2SCc2nnc(-c3ccccc3)o2)cc1	-11%	25µM*	?	?	0%	-2%
CCn1c(SCc2nc3cc(OC)c(OC)cc3c(=O)[nH]2)nc2ccccc21	-3%	.	-13%	13%[46 µM]	0%	33%[10 µM]
CC(=O)c1ccc(N2CCN(C(=O)c3ccc(Br)cc3)CC2)c(F)c1	10µM*	28µM*	-12%	-3%	4%	-6%
CCOC(=O)c1c(NC(=O)CN(C)C)sc(C(=O)N(CC)CC)c1C	?	1%	-7%	5%[0.0737 µM]	-4%	0%
SMILES	ALDH1A1 block	HPGD block	HttQ103 aggreg	LMNA splice mod	Luc counter	HTT ATP protect
Cc1ccc(S(=O)(=O)Cc2ccc(C(=O)NCc3ccc4c(c3)OCO4)o2)cc1	10µM*	-13%	?	-12%	1%	-73%[10 µM]
CCOC(=O)C1CCN(C(=O)CSCc2nc(-c3ccc(OCC)cc3)oc2C)CC1	?	-22%	-11%	-17%	7%	-5%[10 µM]
CCC(C)NC(=O)c1cccc(OCc2c(C)noc2C)c1 (configuration not stated)	-4%	.	28%	11%[46 µM]	0%	-2%[10 µM]
c1cnc(N2CCN(Cc3c[nH]c4ccccc34)CC2)nc1	-13%	-9%	11µM*	?	1%	-86%
Cn1cc([N+](=O)[O-])c(C(=O)N(Cc2ccccc2)Cc2ccccc2)n1	-10%	-13%	24%	1%	2%	2.5µM*
O=C(NNc1ccccc1Br)C(=O)n1ccc2ccccc21	4%	-26%	2%	4%	-2%	3.5µM*
COc1ccc(NS(=O)(=O)c2ccc(N3CCCC3)c(NC(=S)Nc3cccc(C)c3C)c2)cc1	8.9µM*	13µM*	13%	?	3%	12%[10 µM]
COc1cccc(C(c2c(C)[nH]n(-c3ccccc3)c2=O)c2c(C)[nH]n(-c3ccccc3)c2=O)c1O	-1%	-9%	-8%	0%	-3%	-12%
Cc1cc(Nc2cccc([N+](=O)[O-])c2)n2c(nc3ccccc32)c1C#N	6%	-7%	2.8µM*	?	-7%	-2%[10 µM]
COc1cc(/C=C2\S/C(=N/S(=O)(=O)c3ccc(C)cc3)NC2=O)c([N+](=O)[O-])cc1OC	?	7.1µM*	20%	-1%	1%	28%[10 µM]
COc1ccc(CN(CC2CCCO2)C(=O)c2cc3sccc3n2C)c(OC)c1 (configuration not stated)	11µM*	.	.	.	2%	.
CC(C)C(=O)Nc1ccc(C(=O)NNC(=O)CCc2ccccc2)cc1	2%	-12%	17%	-3%	-4%	-12%[10 µM]
Cc1ccc(S(=O)(=O)Nc2nc3ccc(S(C)(=O)=O)cc3s2)cc1	?	25µM*	2%	-5%	4%	-9%[10 µM]
O=C(CSc1ccccc1)Nc1nccs1	12%	.	25%	3%[46 µM]	2%	1%[10 µM]
CC1(C)CC(=O)C=C(Nc2ccc(F)cc2F)C1	?	-20%	22%	6%	-1%	-1%

Source: PubChem (National Center for Advancing Translational Sciences (NCATS))
